According to PubChem BioAssay (NCATS):
Results filed as inconclusive are left out. Where a call stands in place of a potency, no number is given. Calls of active or inactive are those of the source. Calls follow the shape of the dose curve; as a rule, active = well fitted curve in the direction sought with a large enough effect; inconclusive = small, poorly fitted or top-dose-only effect, or another doubt; inactive = no such curve, though single readings can be large; an effect the other way counts as inactive or inconclusive.

Columns and labels:
[1] = qHTS of pediatric cancer cell lines to identify multiple opportunities for drug repurposing: Primary screen for Saos-2 cells (AID 1347097); also: nearly all actives have a fitted effect of over 40% in size; also: potency is read from the fitted curve at half-maximal effect
How it was run: (§1)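 Plated cells (500-1,000 per well, growth media) were allowed to settle for 5 hours, treated with compound dilutions for 48 hours, then lysed with CellTiter-Glo for 15 min at room temperature before luminescence reading.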

[2] = qHTS of pediatric cancer cell lines to identify multiple opportunities for drug repurposing: Primary screen for SK-N-SH cells (AID 1347098);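 also: DMSO served as neutral control and bortezomib at 2.3 µM as positive control; nearly all actives have a fitted effect of over 65% in size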
How it was run: (§2)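 Cells (500-1,000/well) rested 5 h, then received compounds for 48 h; metabolically active cells were measured by CellTiter-Glo luminescence. Final concentrations spanned up to 46 µM (MIPE, 11-point) or 0.59 nM-46 µM (NPC, 8-point) in primary screens, 11-point in follow-ups.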

[3] = qHTS of pediatric cancer cell lines to identify multiple opportunities for drug repurposing: Primary screen for NB1643 cells (AID 1347099); also: nearly all actives have a fitted effect of over 50% in size
How it was run: as §1

[4] = qHTS of pediatric cancer cell lines to identify multiple opportunities for drug repurposing: Primary screen for LAN-5 cells (AID 1347100)
How it was run: (§3)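 Cells (500-1,000/well) in growth media were settled 5 h at 37 degrees C, then given compounds for 48 h. Viability was read as CellTiter-Glo luminescence. Primary runs used MIPE at 11 points (0.78 nM-46 µM) and NPC at 8 points (0.59 nM-46 µM); follow-ups used 11 points.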

[5] = qHTS of pediatric cancer cell lines to identify multiple opportunities for drug repurposing: Primary screen for BT-12 cells (AID 1347101); also: nearly all actives have a fitted effect of over 25% in size
How it was run: as §2

[6] = qHTS of pediatric cancer cell lines to identify multiple opportunities for drug repurposing: Primary screen for Rh18 cells (AID 1347102); also: nearly all actives have a fitted effect of over 65% in size
How it was run: as §3

[7] = qHTS of pediatric cancer cell lines to identify multiple opportunities for drug repurposing: Primary screen for RD cells (AID 1347104); also: nearly all actives have a fitted effect of over 55% in size
How it was run: as §1

[8] = qHTS of pediatric cancer cell lines to identify multiple opportunities for drug repurposing: Primary screen for MG 63 (6-TG R) cells (AID 1347105); also: nearly all actives have a fitted effect of over 50% in size
How it was run: as §1

[9] = qHTS of pediatric cancer cell lines to identify multiple opportunities for drug repurposing: Primary screen for control Hh wild type fibroblast cells (AID 1347106);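 also: series mostly up to about 46 µM; a drop in luminescence marks cytotoxicity and a rise apparent proliferation; nearly all actives have a fitted effect of over 55% in size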
How it was run: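 Viability after 48 h compound treatment at 37C, 500-1,000 cells/well, read as ATP luminescence with CellTiter-Glo. Primary screens used 11-point (MIPE, 0.78 nM-46 µM) or 8-point (NPC, 0.59 nM-46 µM) final concentrations; follow-up screens used 11-point dilutions.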

[10] = qHTS of pediatric cancer cell lines to identify multiple opportunities for drug repurposing: Primary screen for OHS-50 cells (AID 1347103); also: nearly all actives have a fitted effect of over 40% in size
How it was run: as §2

Row | Structure (SMILES) | Potency [1] | Potency [2] | Potency [3] | Potency [4] | Potency [5] | Potency [6] | Potency [7] | Potency [8] | Potency [9] | Potency [10]
1 | O=C(CN1CCN(Cc2ccc3c(c2)OCO3)CC1)N1c2ccccc2Sc2ccccc21 | inactive | inactive | inactive | inactive | inactive | inactive | inactive | inactive | inactive | 
2 | NC(=O)C1(N2CCCCC2)CCN(CCCC(=O)c2ccc(F)cc2)CC1 | inactive | inactive | inactive | inactive | inactive | inactive | inactive | inactive | inactive | inactive
3 | O=C(NCCc1c[nH]c2ccccc12)c1cccnc1 | inactive | inactive | inactive | inactive | inactive | inactive | inactive | inactive | inactive | inactive
4 | CN(C)CCN1C(=O)c2ccccc2N(C)c2ccccc21 | inactive | inactive | inactive | inactive | inactive | inactive | inactive | inactive | inactive | inactive
5 | Nc1ccc(S(=O)(=O)Nc2cnc3ccccc3n2)cc1 | inactive | inactive | inactive | inactive | inactive | inactive | inactive |  | inactive | inactive
6 | O=S(c1cc(Cl)cc(Cl)c1O)c1cc(Cl)cc(Cl)c1O | 16.8 µM (active) | inactive | inactive | inactive | inactive | inactive | inactive | inactive | inactive | inactive
7 | CN1CCN(c2cc3c(cc2F)c(=O)c(C(=O)O)cn3-c2ccc(F)cc2)CC1 | inactive | inactive | inactive | inactive | inactive | inactive | inactive | inactive | inactive | inactive
8 | CCOC(=O)C(C#N)=C(c1ccccc1)c1ccccc1 | inactive | inactive | inactive | inactive | inactive | inactive | inactive |  | inactive | 
9 | CN1CCN(C2=Nc3ccccc3Sc3ccc(Cl)cc32)CC1 | inactive | inactive | inactive | inactive | inactive | inactive | inactive | inactive | inactive | 
10 | O=C(O)Cc1csc(-c2ccc(Cl)cc2)n1 | inactive | inactive | inactive | inactive | inactive | inactive | inactive |  | inactive | inactive
11 | COc1ccc(CN(CCN(C)C)c2ncccn2)cc1 | inactive | inactive | inactive | inactive | inactive | inactive | inactive | inactive | inactive | inactive
12 | CC(C)(C)NC[C@H](O)COc1nsnc1N1CCOCC1 | inactive | inactive | inactive | inactive | inactive | inactive | inactive | inactive | inactive | inactive
13 | CCc1cc(Cl)c(OC)c(C(=O)NC[C@@H]2CCCN2CC)c1O | inactive | inactive | inactive | inactive | inactive | inactive | inactive | inactive | inactive | 
14 | CC(C)CCCC(C)N (stereo unspecified) | inactive | inactive | inactive | inactive | inactive | inactive | inactive | inactive | inactive | inactive
15 | Cc1ccc(S(=O)(=O)NC(=O)NC2CCCC2)cc1 | inactive | inactive | inactive | inactive | inactive | inactive | inactive |  | inactive | inactive
16 | Cc1cccc(C)c1NC(=O)CN1CCCCCC1 | inactive | inactive | inactive | inactive | inactive | inactive | inactive | inactive | inactive | inactive
17 | CCC(CC)(CC(=O)Nc1cccc(/C=C/c2nc(C3CCC3)cs2)c1)C(=O)O | inactive | inactive | inactive | inactive | inactive | inactive | inactive |  | inactive | 
18 | CC1=C(C(=O)O)N2C(=O)[C@@H](NC(=O)[C@H](N)c3ccccc3)[C@H]2SC1 | inactive | inactive | inactive | inactive | inactive | inactive | inactive | inactive | inactive | inactive
19 | NS(=O)(=O)c1ccc(Cl)c(S(N)(=O)=O)c1 | inactive | inactive | inactive | inactive | inactive | inactive | inactive |  | inactive | inactive
20 | CCN(CC)CCNC(=O)c1cc(Br)c(N)cc1OC | inactive | inactive | inactive | inactive | inactive | inactive | inactive |  | inactive | inactive
21 | CC(C)(C)CC(C)(C)c1ccc(O)c(-n2nc3ccccc3n2)c1 | inactive | inactive | inactive | inactive | inactive | inactive | inactive |  | inactive | 
22 | CC(=O)OCC(=O)[C@H]1CC[C@H]2[C@@H]3CCC4=CC(=O)CC[C@]4(C)[C@H]3CC[C@]12C | inactive | inactive | inactive | inactive | inactive | inactive | inactive | inactive | inactive | 
23 | C=C[C@@]1(C)CC(=O)[C@]2(O)[C@@]3(C)[C@@H](O)CCC(C)(C)[C@@H]3[C@H](O)[C@H](OC(C)=O)[C@@]2(C)O1 | inactive | inactive | inactive | inactive | inactive | inactive | inactive | inactive | inactive | 
24 | O=C(O)P(=O)(O)O | inactive | inactive | inactive | inactive | inactive | inactive | inactive | inactive | inactive | inactive
25 | O=C1OC(CN2CCOCC2)CN1/N=C/c1ccc([N+](=O)[O-])o1 (stereo unspecified) | inactive | inactive | inactive | inactive | inactive | inactive | inactive |  | inactive | inactive
26 | CCC(Cc1c(I)cc(I)c(N)c1I)C(=O)O (stereo unspecified) | inactive | inactive | inactive | inactive | inactive |  | inactive | inactive | inactive | inactive

Row | Structure (SMILES) | Potency [1] | Potency [2] | Potency [3] | Potency [4] | Potency [5] | Potency [6] | Potency [7] | Potency [8] | Potency [9] | Potency [10]
27 | CN(C)CCOC(c1ccc(Cl)cc1)c1ccccn1 (stereo unspecified) | inactive | inactive | inactive |  | inactive | inactive | inactive | inactive | inactive | inactive
28 | C=CCN1CCc2nc(N)sc2CC1 | inactive | inactive | inactive | inactive | inactive |  | inactive | inactive | inactive | inactive
29 | C#C[C@]1(O)CC[C@H]2[C@@H]3[C@H](C)CC4=C(CCC(=O)C4)[C@H]3CC[C@@]21C | inactive | inactive | inactive | inactive |  |  | inactive |  | inactive | inactive
30 | C[C@@H](O)[C@H]1C(=O)N2C(C(=O)O)=C([C@H]3CCCO3)S[C@H]12 | inactive | inactive | inactive | inactive | inactive |  | inactive | inactive | inactive | inactive
31 | CC(O)Cn1cnc2c1c(=O)n(C)c(=O)n2C (stereo unspecified) | inactive | inactive | inactive | inactive | inactive |  | inactive | inactive | inactive | inactive
32 | CC(C)[N+](C)(C)CC(O)COc1cccc2ccccc12 (stereo unspecified) | inactive | inactive | inactive | inactive |  | inactive | inactive | inactive | inactive | 
33 | CC(=O)NO | inactive | inactive | inactive | inactive | inactive |  | inactive | inactive | inactive | inactive
34 | CC1CCc2c(N3CCC(O)CC3)c(F)cc3c(=O)c(C(=O)O)cn1c23 (stereo unspecified) | inactive | inactive | inactive | inactive |  |  | inactive |  | inactive | inactive
35 | Cl/C(=C\n1cncn1)c1ccc(Cl)cc1Cl | inactive | inactive | inactive | inactive | inactive |  | inactive |  | inactive | inactive
36 | CC(=O)OCC1=C(C(=O)O)N2C(=O)[C@@H](NC(=O)CSc3ccncc3)[C@H]2SC1 | inactive | inactive | inactive | inactive | inactive |  | inactive | inactive | inactive | inactive
37 | O=C(O)CCNC(=O)c1ccccc1 | inactive | inactive | inactive | inactive | inactive |  | inactive | inactive | inactive | inactive
38 | O=C(Nc1ccc([N+](=O)[O-])cc1)Nc1ccc([N+](=O)[O-])cc1 | inactive | inactive | inactive |  | inactive | inactive | inactive |  | inactive | inactive
39 | CC(=O)Oc1ccc(C)cc1 | inactive | inactive | inactive | inactive | inactive |  | inactive | inactive | inactive | inactive
40 | COc1ccc(S(=O)(=O)N2c3ccc(Cl)cc3[C@@](O)(c3ccccc3Cl)[C@H]2C(=O)N2CCC[C@@H]2C(N)=O)cc1OC | inactive | inactive | inactive | inactive | inactive |  | inactive |  | inactive | inactive
41 | CCN(CC)CCOC(=O)C1(c2ccccc2)CCCC1 | inactive | inactive | inactive | inactive | inactive |  | inactive | inactive | inactive | inactive
42 | C/C=C/c1ccc(O)c(OC)c1 | inactive | inactive | inactive |  | inactive | inactive | inactive | inactive | inactive | inactive
43 | FC(F)(F)C(F)(F)C(F)(F)C(F)(F)C(F)(F)C(F)(F)C(F)(F)C(F)(F)Br | inactive | inactive | inactive |  | inactive | inactive | inactive | inactive | inactive | inactive
44 | C=C[C@H]1CN2CC[C@H]1C[C@@H]2[C@@H](O)c1ccnc2ccc(OC)cc12 | inactive | inactive | inactive | inactive | inactive |  | inactive | inactive | inactive | inactive
45 | CN1CCC(OC(c2ccccc2)c2ccccc2)CC1 | inactive | inactive | inactive | inactive |  | inactive | inactive | inactive | inactive | 
46 | Cc1ncc(CO)c(C=O)c1O | inactive | inactive | inactive |  | inactive | inactive | inactive | inactive | inactive | inactive
47 | CCOc1ccccc1OCCN[C@H](C)Cc1ccc(OC)c(S(N)(=O)=O)c1 | inactive | inactive | inactive |  | inactive | inactive | inactive | inactive | inactive | inactive
48 | CC(=O)N[C@@H](CCC(=O)O)C(=O)O | inactive | inactive | inactive | inactive | inactive |  | inactive | inactive | inactive | inactive
49 | O=C1[C@H](CC[C@H](O)c2ccc(F)cc2)[C@@H](c2ccc(O)cc2)N1c1ccc(F)cc1 | inactive | inactive | inactive | inactive |  | inactive | inactive | inactive | inactive | 
50 | O=C1C(O)=C(O)C(=O)C(O)=C1O | inactive | inactive | inactive |  | inactive | inactive | inactive | inactive | inactive | inactive
51 | NCCNC(=O)c1ccc(Cl)cn1 | inactive | inactive | inactive |  | inactive | inactive | inactive |  | inactive | inactive
